Source: the supplement of paper PMC4466140

B1: unnamed (peptide)
chain: MFLISPPASPPPEFD

What follows are binders tested against AgAbp1 (assay: SPOT peptide array binding signal intensity (averaged, normalized) (arbitrary units (background-subtracted, floor 0; scale differs between SH3 domains)); higher = stronger binding of the SH3 domain to the peptide).
Outline: (§1)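 E. coli BL21(DE3) was used to express GST-fused SH3 domains from four yeast species, which were then purified on glutathione Sepharose. These were incubated at 10 μg/ml in TBS-based blocking buffer overnight at 4°C on cellulose membranes carrying synthetic 15-mer peptides, in which cysteines were replaced by serines. Binding signal is the replicate average of normalized, background-subtracted spot intensity, in arbitrary units that differ between domains.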

Binder	SPOT peptide array binding signal intensity
B1	≤ 0

Each binder was assayed against AgBbc1 in the same assay as above.
Outline: as §1

Binder	SPOT peptide array binding signal intensity
B1	≤ 0

The binders below were run against AgBem1-D1 in the same assay as above.
Outline: as §1

Binder	SPOT peptide array binding signal intensity
B1	70

Each binder was assayed against AgBzz1-D1 in the same assay as above.
Outline: as §1

Binder	SPOT peptide array binding signal intensity
B1	≤ 0

These binders were tested against AgBzz1-D2 in the same assay as above.
Outline: as §1

Binder	SPOT peptide array binding signal intensity
B1	≤ 0

The binders below were run against AgCyk3 in the same assay as above.
Outline: as §1

Binder	SPOT peptide array binding signal intensity
B1	1.5

What follows are binders tested against AgFus1 in the same assay as above.
Outline: as §1

Binder	SPOT peptide array binding signal intensity
B1	4

These binders were tested against AgHof1 in the same assay as above.
Outline: as §1

Binder	SPOT peptide array binding signal intensity
B1	4

The binders below were run against AgHse1 in the same assay as above.
Outline: as §1

Binder	SPOT peptide array binding signal intensity
B1	≤ 0

The binders below were run against AgLsb1 in the same assay as above.
Outline: as §1

Binder	SPOT peptide array binding signal intensity
B1	≤ 0

The binders below were run against AgLsb4 in the same assay as above.
Outline: as §1

Binder	SPOT peptide array binding signal intensity
B1	≤ 0

These binders were tested against AgMyo5 in the same assay as above.
Outline: as §1

Binder	SPOT peptide array binding signal intensity
B1	388

Each binder was assayed against AgNbp2 in the same assay as above.
Outline: as §1

Binder	SPOT peptide array binding signal intensity
B1	2

These binders were tested against AgRvs167 in the same assay as above.
Outline: as §1

Binder	SPOT peptide array binding signal intensity
B1	≤ 0

What follows are binders tested against AgSho1 in the same assay as above.
Outline: as §1

Binder	SPOT peptide array binding signal intensity
B1	1.5

What follows are binders tested against AgSla1-D1-D2 in the same assay as above.
Outline: as §1

Binder	SPOT peptide array binding signal intensity
B1	3

What follows are binders tested against AgSla1-D3 in the same assay as above.
Outline: as §1

Binder	SPOT peptide array binding signal intensity
B1	1

These binders were tested against CaAbp1-D1 in the same assay as above.
Outline: as §1

Binder	SPOT peptide array binding signal intensity
B1	≤ 0

Each binder was assayed against CaAbp1-D2 in the same assay as above.
Outline: as §1

Binder	SPOT peptide array binding signal intensity
B1	≤ 0

Each binder was assayed against CaBbc1 in the same assay as above.
Outline: as §1

Binder	SPOT peptide array binding signal intensity
B1	6

The binders below were run against CaBem1-D1 in the same assay as above.
Outline: as §1

Binder	SPOT peptide array binding signal intensity
B1	≤ 0

Each binder was assayed against CaBzz1-D1 in the same assay as above.
Outline: as §1

Binder	SPOT peptide array binding signal intensity
B1	≤ 0

What follows are binders tested against CaBzz1-D2 in the same assay as above.
Outline: as §1

Binder	SPOT peptide array binding signal intensity
B1	≤ 0

Each binder was assayed against CaCyk3 in the same assay as above.
Outline: as §1

Binder	SPOT peptide array binding signal intensity
B1	2

These binders were tested against CaFus1 in the same assay as above.
Outline: as §1

Binder	SPOT peptide array binding signal intensity
B1	342

What follows are binders tested against CaHof1 in the same assay as above.
Outline: as §1

Binder	SPOT peptide array binding signal intensity
B1	≤ 0

Each binder was assayed against CaHse1 in the same assay as above.
Outline: as §1

Binder	SPOT peptide array binding signal intensity
B1	8

These binders were tested against CaLsb1 in the same assay as above.
Outline: as §1

Binder	SPOT peptide array binding signal intensity
B1	≤ 0

What follows are binders tested against CaLsb4 in the same assay as above.
Outline: as §1

Binder	SPOT peptide array binding signal intensity
B1	≤ 0

Each binder was assayed against CaMyo5 in the same assay as above.
Outline: as §1

Binder	SPOT peptide array binding signal intensity
B1	180

These binders were tested against CaNbp2 in the same assay as above.
Outline: as §1

Binder	SPOT peptide array binding signal intensity
B1	31

The binders below were run against CaRvs167 in the same assay as above.
Outline: as §1

Binder	SPOT peptide array binding signal intensity
B1	5.83

The binders below were run against CaRvs167-3 in the same assay as above.
Outline: as §1

Binder	SPOT peptide array binding signal intensity
B1	3.75

These binders were tested against CaSho1 in the same assay as above.
Outline: as §1

Binder	SPOT peptide array binding signal intensity
B1	19

These binders were tested against CaSla1-D1-D2 in the same assay as above.
Outline: as §1

Binder	SPOT peptide array binding signal intensity
B1	≤ 0

Each binder was assayed against CaSla1-D3 in the same assay as above.
Outline: as §1

Binder	SPOT peptide array binding signal intensity
B1	11.2

What follows are binders tested against ScAbp1 in the same assay as above.
Outline: as §1

Binder	SPOT peptide array binding signal intensity
B1	5.5

Each binder was assayed against ScBbc1 in the same assay as above.
Outline: as §1

Binder	SPOT peptide array binding signal intensity
B1	≤ 0

These binders were tested against ScBem1-D1 in the same assay as above.
Outline: as §1

Binder	SPOT peptide array binding signal intensity
B1	≤ 0

Each binder was assayed against ScBzz1-D1 in the same assay as above.
Outline: as §1

Binder	SPOT peptide array binding signal intensity
B1	7

These binders were tested against ScBzz1-D2 in the same assay as above.
Outline: as §1

Binder	SPOT peptide array binding signal intensity
B1	2

What follows are binders tested against ScCyk3 in the same assay as above.
Outline: as §1

Binder	SPOT peptide array binding signal intensity
B1	2

These binders were tested against ScFus1 in the same assay as above.
Outline: as §1

Binder	SPOT peptide array binding signal intensity
B1	7

What follows are binders tested against ScHof1 in the same assay as above.
Outline: as §1

Binder	SPOT peptide array binding signal intensity
B1	≤ 0

These binders were tested against ScHse1 in the same assay as above.
Outline: as §1

Binder	SPOT peptide array binding signal intensity
B1	≤ 0

What follows are binders tested against ScLsb1 in the same assay as above.
Outline: as §1

Binder	SPOT peptide array binding signal intensity
B1	≤ 0

The binders below were run against ScLsb2 in the same assay as above.
Outline: as §1

Binder	SPOT peptide array binding signal intensity
B1	≤ 0

Each binder was assayed against ScLsb3 in the same assay as above.
Outline: as §1

Binder	SPOT peptide array binding signal intensity
B1	≤ 0

What follows are binders tested against ScLsb4 in the same assay as above.
Outline: as §1

Binder	SPOT peptide array binding signal intensity
B1	≤ 0

What follows are binders tested against ScMyo3 in the same assay as above.
Outline: as §1

Binder	SPOT peptide array binding signal intensity
B1	735

What follows are binders tested against ScMyo5 in the same assay as above.
Outline: as §1

Binder	SPOT peptide array binding signal intensity
B1	650

The binders below were run against ScNbp2 in the same assay as above.
Outline: as §1

Binder	SPOT peptide array binding signal intensity
B1	20

These binders were tested against ScPex13 in the same assay as above.
Outline: as §1

Binder	SPOT peptide array binding signal intensity
B1	≤ 0

What follows are binders tested against ScRvs167 in the same assay as above.
Outline: as §1

Binder	SPOT peptide array binding signal intensity
B1	≤ 0

Each binder was assayed against ScSho1 in the same assay as above.
Outline: as §1

Binder	SPOT peptide array binding signal intensity
B1	≤ 0

These binders were tested against ScSla1-D1-D2 in the same assay as above.
Outline: as §1

Binder	SPOT peptide array binding signal intensity
B1	≤ 0

These binders were tested against ScSla1-D3 in the same assay as above.
Outline: as §1

Binder	SPOT peptide array binding signal intensity
B1	7.25

Each binder was assayed against SpAbp1-D1 in the same assay as above.
Outline: as §1

Binder	SPOT peptide array binding signal intensity
B1	≤ 0

What follows are binders tested against SpBbc1 in the same assay as above.
Outline: as §1

Binder	SPOT peptide array binding signal intensity
B1	0.5

Each binder was assayed against SpBzz1-D1 in the same assay as above.
Outline: as §1

Binder	SPOT peptide array binding signal intensity
B1	33.5

Each binder was assayed against SpBzz1-D2 in the same assay as above.
Outline: as §1

Binder	SPOT peptide array binding signal intensity
B1	≤ 0

These binders were tested against SpCyk3 in the same assay as above.
Outline: as §1

Binder	SPOT peptide array binding signal intensity
B1	4

These binders were tested against SpHof1 in the same assay as above.
Outline: as §1

Binder	SPOT peptide array binding signal intensity
B1	7.5

These binders were tested against SpHof1-2 in the same assay as above.
Outline: as §1

Binder	SPOT peptide array binding signal intensity
B1	8.25

The binders below were run against SpHof1-3 in the same assay as above.
Outline: as §1

Binder	SPOT peptide array binding signal intensity
B1	≤ 0

These binders were tested against SpHse1 in the same assay as above.
Outline: as §1

Binder	SPOT peptide array binding signal intensity
B1	103

These binders were tested against SpLsb1 in the same assay as above.
Outline: as §1

Binder	SPOT peptide array binding signal intensity
B1	≤ 0

What follows are binders tested against SpLsb4 in the same assay as above.
Outline: as §1

Binder	SPOT peptide array binding signal intensity
B1	49

The binders below were run against SpMyo1 in the same assay as above.
Outline: as §1

Binder	SPOT peptide array binding signal intensity
B1	1430

The binders below were run against SpNbp2 in the same assay as above.
Outline: as §1

Binder	SPOT peptide array binding signal intensity
B1	9

These binders were tested against SpPex13 in the same assay as above.
Outline: as §1

Binder	SPOT peptide array binding signal intensity
B1	2.5

What follows are binders tested against SpRvs167 in the same assay as above.
Outline: as §1

Binder	SPOT peptide array binding signal intensity
B1	≤ 0

These binders were tested against SpSla1-D1-D2 in the same assay as above.
Outline: as §1

Binder	SPOT peptide array binding signal intensity
B1	≤ 0

Each binder was assayed against SpSla1-D3 in the same assay as above.
Outline: as §1

Binder	SPOT peptide array binding signal intensity
B1	≤ 0
